Experimental data published in PubChem BioAssay (Tox21).
Where “and” joins values, the source holds several entries; their conditions need not be identical. Identical values can stand only once. Inconclusive results are not listed. Calls of active or inactive are those of the source. Unless noted, calls follow the shape of the dose curve; as a rule, active = well fitted curve in the direction sought with a large enough effect in the repeat runs; inconclusive = weak or mixed curves; inactive = no such curve, though single readings can be large; an effect the other way counts as inactive or inconclusive.

What was measured:
[1] = qHTS assay to identify small molecule antagonists of the estrogen related receptor (ERR) signaling pathway from Tox21 library - cell viability counter screen (AID 1224834); also: nearly all actives have a fitted effect of over 30% in size
Outline: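 CellTiter-Fluor fluorescence measured; ERR cells; 17.5 h compound incubation at 37 C; 30 min reagent step.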

[2] = molecular target: Luciferin 4-monooxygenase (Photinus pyralis) (UniProt P08659); experiment: qHTS assay to identify small molecule inhibitors of firefly luciferase (AID 1224835); also: nearly all actives have a fitted effect of over 25% in size
Luciferin 4-monooxygenase (Photinus pyralis), sequence (P08659 whole entry, looked up): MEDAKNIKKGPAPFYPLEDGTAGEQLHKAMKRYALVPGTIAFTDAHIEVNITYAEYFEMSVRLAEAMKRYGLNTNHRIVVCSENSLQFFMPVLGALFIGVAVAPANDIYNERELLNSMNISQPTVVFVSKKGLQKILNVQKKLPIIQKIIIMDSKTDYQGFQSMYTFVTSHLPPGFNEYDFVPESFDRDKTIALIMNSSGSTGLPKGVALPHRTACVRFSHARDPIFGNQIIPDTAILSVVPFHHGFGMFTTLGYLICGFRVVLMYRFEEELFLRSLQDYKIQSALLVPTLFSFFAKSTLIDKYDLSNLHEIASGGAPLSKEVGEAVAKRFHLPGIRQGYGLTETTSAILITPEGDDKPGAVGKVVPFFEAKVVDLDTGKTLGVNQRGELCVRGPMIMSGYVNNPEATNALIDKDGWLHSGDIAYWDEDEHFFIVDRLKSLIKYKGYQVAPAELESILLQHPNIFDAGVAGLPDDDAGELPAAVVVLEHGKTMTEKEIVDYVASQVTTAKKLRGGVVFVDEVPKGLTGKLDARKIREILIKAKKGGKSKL
Outline: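 Inhibition of purified Photinus luciferase is measured by luminescence. Substrate levels (D-luciferin, ATP) sit at their KM values. Each compound is tested in a concentration series.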

[3] = qHTS assay to identify small molecule agonists of the constitutive androstane receptor (CAR) signaling pathway - cell viability counter screen (AID 1224836); also: nearly all actives have a fitted effect of over 45% in size
Outline: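 HepG2 cells stably carrying hCAR and a CYP2B6-2.2kb reporter; 15-concentration compounds plus PK11195 (final 0.75 uM), 23 hr at 37 C/5% CO2. Viability read by CellTiter-Fluor fluorescence.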

[4] = qHTS assay to identify small molecule antagonists of the constitutive androstane receptor (CAR) signaling pathway - cell viability counter screen (AID 1224837); also: nearly all actives have a fitted effect of over 45% in size
Outline: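 Using CellTiter-Fluor, viability is scored in HepG2 cells stably carrying hCAR and a 2.2kb CYP2B6 reporter after 23 hr compound exposure across 15 concentrations, with CITCO present at 50 nM.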

[5] = molecular target: Nuclear receptor subfamily 1 group I member 3 (Homo sapiens) (UniProt Q14994); experiment: qHTS assay to identify small molecule antagonists of the constitutive androstane receptor (CAR) signaling pathway (AID 1224838);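 also: HepG2 cells stably expressing hCAR with CYP2B6 luciferase reporter stimulated by CITCO; nearly all actives have a fitted effect of over 40% in size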
Nuclear receptor subfamily 1 group I member 3 (Homo sapiens), sequence (Q14994 whole entry, looked up): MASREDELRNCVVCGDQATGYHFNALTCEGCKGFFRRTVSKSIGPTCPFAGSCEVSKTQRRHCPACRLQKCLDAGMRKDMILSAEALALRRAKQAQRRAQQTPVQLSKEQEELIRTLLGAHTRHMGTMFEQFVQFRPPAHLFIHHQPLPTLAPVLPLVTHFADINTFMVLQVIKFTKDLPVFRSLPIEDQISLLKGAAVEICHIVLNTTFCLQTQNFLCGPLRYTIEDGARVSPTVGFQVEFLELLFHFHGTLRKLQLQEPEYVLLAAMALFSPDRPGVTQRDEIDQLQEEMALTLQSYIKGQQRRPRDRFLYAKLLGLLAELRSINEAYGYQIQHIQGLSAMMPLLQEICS
Outline: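 Reporter luminescence was quantified after 24 h exposure of hCAR/CYP2B6-2.2kb double-stable HepG2 cells to compounds at 15 concentrations in the presence of 50 nM CITCO final.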

[6] = molecular target: Thyrotropin receptor (Homo sapiens) (UniProt P16473); experiment: qHTS assay to identify small molecule agonists of the thyroid stimulating hormone receptor (TSHR) signaling pathway (AID 1224843; calls by dose curve; also: nearly all actives have a fitted effect of over 45% in size)
Thyrotropin receptor (Homo sapiens), sequence (P16473 whole entry, looked up): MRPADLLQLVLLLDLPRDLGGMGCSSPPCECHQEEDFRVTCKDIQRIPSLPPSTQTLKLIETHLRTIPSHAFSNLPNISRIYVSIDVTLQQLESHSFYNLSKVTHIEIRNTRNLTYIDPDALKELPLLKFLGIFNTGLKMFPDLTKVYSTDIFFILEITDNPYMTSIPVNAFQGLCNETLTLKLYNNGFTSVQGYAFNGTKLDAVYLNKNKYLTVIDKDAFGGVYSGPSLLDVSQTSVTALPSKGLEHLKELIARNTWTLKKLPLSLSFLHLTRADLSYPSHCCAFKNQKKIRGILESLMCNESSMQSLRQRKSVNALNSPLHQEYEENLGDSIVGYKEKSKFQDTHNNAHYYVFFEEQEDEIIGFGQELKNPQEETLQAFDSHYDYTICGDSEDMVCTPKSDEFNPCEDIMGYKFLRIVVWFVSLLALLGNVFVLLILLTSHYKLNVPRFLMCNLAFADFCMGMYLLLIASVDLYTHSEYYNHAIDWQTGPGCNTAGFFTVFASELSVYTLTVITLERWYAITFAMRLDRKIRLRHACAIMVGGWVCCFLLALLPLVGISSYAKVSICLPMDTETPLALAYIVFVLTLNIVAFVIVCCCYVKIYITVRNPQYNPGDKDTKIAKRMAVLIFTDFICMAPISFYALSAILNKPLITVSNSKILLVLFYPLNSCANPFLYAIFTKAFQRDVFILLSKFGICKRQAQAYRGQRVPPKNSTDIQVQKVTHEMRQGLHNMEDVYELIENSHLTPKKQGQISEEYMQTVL
Outline: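 HEK293 cells stably bearing the thyrotropin receptor were plated at 800 cells/well and challenged with compound (30 min, RT). Accumulated cAMP was quantified via cAMP-d2 competing for cryptate-tagged antibody.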

[7] = qHTS assay to identify small molecule agonists of the hypoxia (HIF-1) signaling pathway - cell viability counter screen (AID 1224844; calls by dose curve; also: nearly all actives have a fitted effect of over 50% in size)
Outline: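 Multiplexed with the HRE beta-lactamase assay, this viability read used CellTiter-Glo luminescence (30 min, RT) on HRE-bla ME-180 cells treated 17 hrs with compounds in 0.5% dialyzed FBS medium.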

[8] = qHTS assay to identify small molecule agonists of H2AX (AID 1224845; active = well fitted activation curve with a large enough effect in the signal ratio in the repeat runs, not every such curve was filed as active; the % refers to the signal ratio)
Outline: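 Phospho-H2AX Ser139 measured by HTRF (ex 320 nm; em 665 and 620 nm) after 24 hr antibody incubation. Compounds, 15 concentrations, 0.76% DMSO, were applied to CHO-K1 cells for 3hr at 37C before lysis.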

[9] = qHTS assay to identify small molecule agonists of the hypoxia (HIF-1) signaling pathway (AID 1224846; active = well fitted activation curve with a large enough effect in the signal ratio in the repeat runs, not every such curve was filed as active; the % refers to the signal ratio)
Outline: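 Hypoxia-pathway activation was scored as increased beta-lactamase from an HRE-controlled reporter in ME-180 cells; plated at 2,000 cells per well with 0.5% dialyzed FBS, they were exposed 17 hrs to compounds and then given CCF4-AM.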

[10] = qHTS assay to identify small molecule agonists of H2AX - cell viability counter screen (AID 1224847; calls by dose curve;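 also: wild-type CHO-K1 cells; top concentration of the series differs between compounds; nearly all actives have a fitted effect of over 30% in size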)
Outline: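 CHO-K1 cells plated overnight at 37C, then exposed 3 h at 37C to compounds at 15 concentrations (0.76% DMSO final). Viability by CellTiter-Glo luminescence after 30 min at room temperature.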

[11] = qHTS RealTime-Glo MT Cell Viability Assay in HepG2 cells - 24 hour (AID 1224867); also: nearly all actives have a fitted effect of over 50% in size
Outline: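 HepG2 cells (600/well) were dispensed with RealTime-Glo reagents, incubated 5 h at 37 °C, then treated with compounds in DMSO for up to 40 h. Nonlytic NanoLuc luminescence reflecting viable cells was read at each stated time point.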

[12] = qHTS RealTime-Glo MT Cell Viability Assay in HEK293 cells - 32 hour (AID 1224868); also: top concentration of the series differs between compounds; nearly all actives have a fitted effect of over 50% in size
Outline: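 HEK293 cells seeded with NanoLuc/prosubstrate reagent, rested 5 h at 37 C, then dosed and kept at 37 C up to 40 h. Nonlytic real-time luminescence from viable cells read at 0, 8, 16, 24, 32 and 40 h.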

[13] = A CellTox Green Cytotoxicity Assay to monitor cytotoxicity in HEK293 cells - 0 hour (AID 1224869); also: nearly all actives have a fitted effect of over 50% in size
Outline: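 Seeding of HEK293 cells together with cytotoxicity dye preceded a 5 h incubation at 37 C/5% CO2. Test compounds in DMSO were then added and fluorescence monitored across 40 h.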

[14] = qHTS RealTime-Glo MT Cell Viability Assay in HepG2 cells - 40 hour (AID 1224870); also: nearly all actives have a fitted effect of over 50% in size
Outline: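 Real-time viability: cells seeded at 600 per well together with NanoLuc and cell-permeant prosubstrate, compounds added after 5 h incubation. Luminescence tracked at 0, 8, 16, 24, 32 and 40 h of exposure.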

[15] = qHTS assay to identify small molecule antagonists of the estrogen related receptor signaling pathway with the pleiotropic PPARgamma coactivator (PGC) from Tox21 10K library (AID 1224841; call rule not given here)
Outline: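 Each well held 2,000 PGC/ERR cells, pre-incubated six hours (37 C, 5% CO2). Test substances in DMSO were added by pin tool and left for 18 h at 37 C before luciferase detection by One-Glo.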

[16] = qHTS assay to identify small molecule agonists of the estrogen related receptor signaling pathway with the pleiotropic PPARgamma coactivator (PGC) from Tox21 10K library (AID 1224842); also: nearly all actives have a fitted effect of over 15% in size
Outline: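 Luminescence from One-Glo (30 min, room temperature) measured after PGC/ERR cells had 18 h at 37 C with pinned compound (23 nL in DMSO). Cells had been seeded at 2,000 per well and pre-incubated 6 h.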

[17] = qHTS assay to identify small molecule antagonists of the estrogen related receptor (ERR) signaling pathway from Tox21 library (AID 1224848); also: nearly all actives have a fitted effect of over 50% in size
Outline: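 Reading was by luminescence 30 min after ONE-Glo addition. Before that, ERR cells at 2,000 per well had rested 6 h at 37 C/5% CO2 and then received pin-tooled compounds in DMSO for 18 h at 37 C.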

[18] = qHTS assay to identify small molecule agonists of the estrogen related receptor (ERR) signaling pathway from Tox21 library (AID 1224849; calls by dose curve; also: nearly all actives have a fitted effect of over 15% in size); settings: ERR reporter cell line, ONE-Glo luciferase, 18 h; at 92.4 µM (top of the series)
Outline: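 Six hours post-seeding at 37 C/5% CO2, ERR cells receive DMSO-solubilised compounds; after 18 h at 37 C, ONE-Glo reagent is applied and luminescence recorded.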

[19] = qHTS assay to identify small molecule antagonists of the estrogen related receptor signaling pathway with the pleiotropic PPARgamma coactivator (PGC) from Tox21 10K library - cell viability counter screen (AID 1224840; active = well fitted cell-killing curve with a large enough effect in the repeat runs, not every such curve was filed as active; also: nearly all actives have a fitted effect of over 40% in size)
Outline: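 Here the PGC/ERR cells serve as a cytotoxicity control: they are exposed to compounds for 17.5 hours at 37 C, and live-cell signal is quantified using CellTiter-Fluor fluorescence.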
% is scaled to controls: 0 for no effect and ±100 for the full control effect.

COc1c2ccoc2cc2oc(=O)ccc12
inactive: Potency [1] | Potency [2] | Potency [3] | Potency [4] | Potency [5] | Potency [6] | Potency [7] | Potency [8] | outcome [9] | Potency [10] | Potency [11] | Potency [12] | Potency [13] | Potency [14]

Nc1cccc(C(F)(F)F)c1
inactive: Potency [1] | Potency [2] | Potency [3] | Potency [4] | Potency [15] | Potency [16] | Potency [6] | Potency [7] | Potency [8] | outcome [9] | Potency [10] | Potency [17] | activity change, positive = activation [18] 2.57% and 2.05% | Potency [11] | Potency [12] | Potency [13] | Potency [14]

Cc1cc(CC(=O)O)n(C)c1C(=O)c1ccc(Cl)cc1
inactive: Potency [1] | Potency [2] | Potency [3] | Potency [4] | Potency [19] | Potency [6] | Potency [7] | Potency [8] | outcome [9] | Potency [10] | Potency [11] | Potency [12] | Potency [13] | Potency [14]

OCCOCCOCCOCCOCCO
inactive: Potency [1] | Potency [3] | Potency [4] | Potency [19] | Potency [15] | Potency [16] | Potency [6] | Potency [7] | Potency [8] | outcome [9] | Potency [10] | Potency [17] | activity change, positive = activation [18] 2.04% and 4.48% | Potency [11] | Potency [12] | Potency [13] | Potency [14]

Cc1ccncc1
inactive: Potency [1] | Potency [2] | Potency [3] | Potency [4] | Potency [19] | Potency [6] | Potency [7] | Potency [8] | outcome [9] | Potency [10] | Potency [11] | Potency [12] | Potency [13] | Potency [14]

Cc1nnc(NS(=O)(=O)c2ccc(N)cc2)s1
inactive: Potency [1] | Potency [2] | Potency [3] | Potency [4] | Potency [19] | Potency [6] | Potency [7] | Potency [8] | Potency [10] | Potency [11] | Potency [12] | Potency [13] | Potency [14]
